# Measurements reported in PubChem BioAssay AID1788 (Vanderbilt High Throughput Screening Facility, 2009).
# Values without a mark were called inactive. How the calls were made is not given here.
# System: Calcium channel L-type (rat)
# Experiment: PubChem AID 1788
# Conditions: MDS Pharma lead profiling panel, radioligand binding, benzothiazepine site, at 10 µM, active compounds read high
smiles,measurement,value
CCOC(=O)N1CCC(NCCNC(=O)c2ccccc2C)CC1,inhibition,-4%
